Rab9 prom act = qHTS Assay for Rab9 Promoter Activators; Huh7 Rab9 promoter-luciferase reporter, luminescence, 24 h; AID 485297, 2010; Potency, µM (series often up to 9.22 µM), without a hit: top-dose activation, negative = inhibition, hits mostly activators; 320,000 tested, 2.8% active; note: % of control where 0% means no effect; nearly all actives have a fitted effect of over 60% in size
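Cell-based reporter: Huh7 stable for Rab9 promoter-driven luciferase, plated in reduced-serum medium with 10% FBS at 1500 cells/well, compound-treated 24 h at 37 °C, luminescence read after 10 min reagent.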
FLuc modulator = qHTS profiling assay for firefly luciferase inhibitor/activator using purifed enzyme and Km concentrations of substrates (counterscreen for miR-21 project); purified FLuc, Km substrates, luminescence inhibition; Potency, µM (titrated, usually from 57.5 µM), for the others: top-dose activity change, negative = inhibition, most hits filed as inhibitors; 360,000 tested, 6.9% active; AID 588342, 2011;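 note: plate controls were vehicle for no effect and reference inhibitor for full effect; nearly all actives have a fitted effect of over 55% in size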
Target sequence (P08659 whole entry, looked up): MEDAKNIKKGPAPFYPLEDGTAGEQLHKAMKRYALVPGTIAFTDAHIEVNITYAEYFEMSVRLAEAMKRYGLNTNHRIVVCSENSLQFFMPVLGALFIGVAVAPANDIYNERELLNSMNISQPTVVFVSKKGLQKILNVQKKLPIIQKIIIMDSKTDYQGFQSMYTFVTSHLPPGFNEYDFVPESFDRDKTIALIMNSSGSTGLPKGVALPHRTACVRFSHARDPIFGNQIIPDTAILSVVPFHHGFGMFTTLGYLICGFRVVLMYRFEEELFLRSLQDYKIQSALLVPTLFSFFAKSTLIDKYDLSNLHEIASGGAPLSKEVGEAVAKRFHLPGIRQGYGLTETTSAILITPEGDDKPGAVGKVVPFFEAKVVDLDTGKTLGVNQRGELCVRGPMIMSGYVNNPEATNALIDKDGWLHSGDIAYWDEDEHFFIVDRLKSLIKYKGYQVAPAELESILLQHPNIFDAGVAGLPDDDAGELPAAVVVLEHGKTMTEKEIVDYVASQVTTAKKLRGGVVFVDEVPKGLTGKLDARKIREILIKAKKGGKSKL
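Biochemical qHTS of compounds, final roughly 60 µM downward over six points, against 10 nM purified firefly luciferase using Km concentrations of substrates (10 uM D-luciferin, 10 uM ATP) in Tris acetate pH 7.5 buffer; luminescence output.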
ELG1 DNA repair = qHTS screen for small molecules that inhibit ELG1-dependent DNA repair in human embryonic kidney (HEK293T) cells expressing luciferase-tagged ELG1; AID 504467, 2011; HEK293T ELG1-luciferase reporter, luminescence, 16 h; DNA damage induced by 5-fluorouridine; Potency, µM (titrated, usually from 46.1 µM), without a hit: at the highest dose activity change, negative = inhibition, hits mostly inhibitors; 330,000 tested, 2.3% active; note: % is set by controls: 0 for no effect and ±100 for the full control effect; nearly all actives have a fitted effect of over 55% in size
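Step one: seed 2,000 cells per well. Step two: pin-transfer compound or DMSO alongside 5-fluorouridine. Step three: incubate 16 hr, 37 °C, 5% CO2. Step four: add ONE-Glo, wait 30 min, read luminescence.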
ELG1 genotox = qHTS screen for small molecules that induce genotoxicity in human embryonic kidney (HEK293T) cells expressing luciferase-tagged ELG1; HEK293T ELG1-luciferase reporter, luminescence, 16 h; Potency, µM (titrated, usually from 46 µM), without a hit: at the highest dose activity change, positive = activation, most hits filed as activators; 330,000 tested, 1.3% active; AID 504466, 2011; note: % of control where 0% means no effect; nearly all actives have a fitted effect of over 60% in size
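Step 1: seed 2,000 HEK293T ELG1-luciferase cells per well. Step 2: add compound or DMSO, incubate 16 hr at 37 °C. Step 3: ONE-Glo, 30 min at room temperature, read luminescence.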
NPC1 prom act = qHTS Assay for NPC1 Promoter Activators. AID 485313, 2010. Huh7 NPC1 promoter luciferase reporter, 24 h. 320,000 tested, 2.4% active. Potency, µM (doses to about 9.22 µM), for inactives: top-dose activation, usual class: activators; note: % of control where 0% means no effect; nearly all actives have a fitted effect of over 60% in size
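Compounds in DMSO were transferred onto Huh7 NPC1-luciferase reporter cells pre-incubated 2 h; after 24 h at 37 °C, Amplite reagent was dispensed and luminescence recorded 10 min later.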
SMN2 splice enh = qHTS Assay for Enhancers of SMN2 Splice Variant Expression; 210,000 tested, 2.8% active; HEK293 SMN2-luciferase splicing reporter, luminescence, 30-36 h; AID 1458, 2008; Potency, µM (doses to about 46.1 µM), for the others: top-dose activity change, positive = activation, usual class: activators; note: % of control where 0% means no effect; nearly all actives have a fitted effect of over 55% in size
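qHTS luciferase splicing reporter: luminescence rises when SMN2 exon 7 is included in transfected HEK293 cells. Compound exposure lasted 30-36 h at 37C, with 4.5 mM final sodium butyrate as control, followed by a ONE-Glo read.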
Starred values were filed as active, the others as inactive; ? = inconclusive; / = no result shown; [ ] = remark or other dose. Rows were chosen to be rich in hits. Some 9.2% of all compounds tested hit in one or more screens of this group. Calls come from the whole dose curve; as a rule, active = well fitted curve in the direction sought with a large enough effect; inconclusive = small, poorly fitted or top-dose-only effect, or another doubt; inactive = no such curve, though single readings can be large; an effect the other way counts as inactive or inconclusive. Potency is the fitted concentration of half-maximal effect.

SMILES	Rab9 prom act	FLuc modulator	ELG1 DNA repair	ELG1 genotox	NPC1 prom act	SMN2 splice enh
CC(NC(=O)C1CCN(S(=O)(=O)c2cccc3nonc23)CC1)c1ccccc1 (configuration not stated)	8.0%	1.7%	-15.0%	5.0%	-3.1%	/
CSc1nc(N)nc2c1ncn2CC(=O)NCc1ccc2[nH]ccc2c1	/	/	23.1µM*	-5.7%	/	/
COc1cccc(C(=O)Nc2nnc(SCC(=O)Nc3ccc(NC(C)=O)cc3)s2)c1	3.55µM*	0.477µM*	?	?	2.82µM*	/
Cc1ccc(CNC(=O)Cn2c(=O)n(-c3ccc(C)cc3)c(=O)c3c2c2cc(C)ccc2n3C)cc1	/	-6.8%	/	/	/	/
COc1ccccc1CCNC(=O)c1cc(C2CC2)nc2c1cnn2C(C)C	-5.6%	0.3%	-8.6%	-8.7%	-2.7%	/
CCSc1ncnc2c1sc1nc3c(cc12)COC(C)(C)C3	2.82µM*	2.69µM*	?	?	3.55µM*	12.6µM*
CCOC(=O)c1ccc(-n2c(C)nc3ccc(Br)cc3c2=O)cc1	-2.2%	2.5%	?	-6.6%	0.5%	/
O=C(c1ccncc1)N1N=C(c2ccc(Cl)cc2)CC1c1ccccc1O (configuration not stated)	24.2%	16.9µM*	?	?	1.4%	/
CC1CCN(c2ccc(-c3cccc(NC(=O)c4ccco4)c3)nn2)CC1	1µM*	0.151µM*	?	0.517µM*	1.26µM*	/
CCC1=NN(C(=O)c2ccc(Cl)cc2)C(O)(c2ccccc2)C1 (configuration not stated)	1.2%	-3.1%	-17.7%	-4.1%	-0.8%	/
Fc1cccc(CSc2nc3ccncc3[nH]2)c1	?	?	?	15.7%	24.5%	11.2µM*
CCCc1nc(SCC(=O)O)c2sc(=S)n(-c3ccccc3)c2n1	-1.7%	2.8%	6.8%	-1.1%	-2.6%	/
COc1cc(Nc2cc(C)nc3ncnn23)cc(OC)c1OC	-2.4%	-0.8%	?	?	-1.4%	14.1µM*
O=C(NC1CCCc2ccccc21)c1ccccc1Br (configuration not stated)	-0.7%	-0.2%	-5.3%	-0.9%	-2.5%	-11.1%
COc1cc(-c2noc(-c3cc(C)[nH]n3)n2)cc(OC)c1OC	/	-3.0%	/	/	/	/
CC(OC(=O)c1ccccc1C(=O)N(C)c1ccccc1)C(=O)Nc1ccc(C(N)=O)cc1 (configuration not stated)	1.9%	-1.7%	13.2%	1.7%	6.5%	/
CCOc1ccc(NC2=C(Cl)C(=O)N(Cc3ccccc3)C2=O)cc1	11.8%	0.3%	-10.7%	-0.8%	-4.0%	/
O=C(CNS(=O)(=O)c1ccccc1)OCC(=O)c1ccccc1Cl	-0.1%	-3.7%	-1.2%	0.2%	-4.5%	/
Cc1ccnc(NC(=O)CNC(=O)c2ccco2)c1	2.0%	-3.7%	?	9.2%	1.7%	/
Nc1cccc(-c2cn3cc(C(F)(F)F)cc(Cl)c3n2)c1	1.58µM*	1.9µM*	?	?	1µM*	7.94µM*
O=C(CN1C(=O)NC2(CCCCCC2)C1=O)c1ccc2c(c1)OCCO2	2.82µM*	9.53µM*	?	4.11µM*	2µM*	17.8µM*
COc1ccc(C(=O)Nc2cccc(OCc3cc(=O)n4c5c(sc4n3)CCCC5)c2)cc1OC	/	2.39µM*	/	/	/	-2.1%
CCOC(=O)c1c(-c2ccccc2)csc1NC(=O)CCN1CCOCC1	-4.3%	-1.0%	23.1µM*	-4.1%	-0.1%	-8.0%
COc1cc(NC(=O)C2CCC(CNc3c(N4CCC(C)CC4)c(=O)c3=O)CC2)cc(OC)c1 (configuration not stated)	0.6%	-0.8%	?	?	-2.2%	-4.6%
COc1ccccc1C(=O)NC(=S)Nc1ccc(N2CCN(C(=O)c3ccco3)CC2)cc1	-19.2%	-5.8%	13µM*	-10.7%	-9.1%	/
SMILES	Rab9 prom act	FLuc modulator	ELG1 DNA repair	ELG1 genotox	NPC1 prom act	SMN2 splice enh
CCOC(=O)c1nc(NCc2ccccc2)sc1C	23.9%	?	?	11.8%	19.0%	/
CC1(C)Cc2cccc(OCC(=O)Nc3ccc(S(N)(=O)=O)cc3)c2O1	1.1%	-0.8%	-9.2%	-8.4%	-2.6%	/
COc1ccccc1NC(=O)c1ccc2c(c1)N(CC#N)C(=O)C(C)(C)O2	-2.9%	-3.0%	6.0%	-9.6%	0.2%	/
O=C1N=C(N2CCN(c3cccc4ccccc34)CC2)S/C1=C/c1cccs1	0.8%	0.3%	8.2µM*	-7.9%	11.0%	-15.0%
COC(=O)c1ccccc1NC(=O)c1cnc2sc(N3CCOCC3)nn2c1=O	/	-4.9%	/	/	/	/
COc1ccc(-c2cn3c(n2)sc2cc(C(=O)N4CCCCC4)ccc23)cc1	/	-12.1%	/	/	/	/
c1ccc(Cn2c(SCc3nc4ccccc4s3)nnc2-c2ccco2)cc1	4.0%	-13.2%	?	-1.0%	11.4%	-2.9%
Cc1nn(-c2ccccc2)c2c1C(c1ccc([N+](=O)[O-])cc1)C(C#N)=C(N)O2 (configuration not stated)	-1.3%	2.8%	0.0%	0.1%	-3.5%	/
COc1ccc(CN2CCCC(C(=O)Nc3cccc(-n4cccn4)c3)C2)c(F)c1 (configuration not stated)	-1.7%	1.2%	16.4µM*	-14.3%	0.2%	/
Cc1cccc(C)c1OCC(=O)OCC(=O)Nc1ccc(Cl)cn1	-0.2%	-1.0%	18.8%	3.3%	-4.7%	/
Cc1ccc(C(=O)CSc2nc3ccccc3o2)cc1	?	13.5µM*	?	20.0%	21.9%	-28.8%
CC(=O)Nc1cccc(C(=O)N2CCN(S(=O)(=O)Cc3ccccc3)CC2)c1	/	/	-4.4%	1.0%	/	/
Cc1occc1C(=O)N/N=C/C=C/c1ccc(N(C)C)cc1	2.51µM*	23.9µM*	?	?	4.47µM*	/
O=C(Nc1ccc(OC(F)F)cc1)c1ncc(Cl)c(Cl)c1Cl	10.8%	?	-1.9%	-4.7%	-11.0%	20.9%
O=Cc1ccc(OC(=O)/C=C/c2ccccc2)cc1	5.1%	19µM*	1.4%	0.6%	-1.3%	/
COc1cc2c(cc1OC)CN(c1ccc([N+](=O)[O-])cc1Cl)CC2	-3.5%	-10.5%	-23.6%	9.8%	-7.2%	-37.4%
COc1ccc(NC(=S)N2CCC(C(=O)c3ccc(OC)cc3)CC2)cc1	-0.2%	12µM*	23.1µM*	-11.9%	-1.2%	/
CC(Sc1nc2ccccc2o1)C(=O)O (configuration not stated)	3.8%	15.1µM*	?	?	-3.3%	-19.1%
C[C@@H]1O[C@H](O[C@@H]2\C=C/C=C\C=C/C=C\C[C@H](C)OC(=O)/C=C\[C@H]3O[C@@H]3C[C@H](O)C[C@]3(O)C[C@@H](O)[C@@H](C(=O)O)[C@H](C2)O3)[C@@H](O)[C@H](N)[C@@H]1O (stereo in doubt)	/	/	/	/	/	2.9%[20.6 µM]

Source: PubChem BioAssay (National Center for Advancing Translational Sciences (NCATS))
